PubChem BioAssay AID624487 (NMMLSC, 2012)
Potency and affinity values are given separately. Calls of active or inactive are those of the source.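 How the source made its calls: active means fitted EC50, the dose giving half the maximal drop in porphyrin signal, under 100 µM; inactive means the rest.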

Target: ATP-binding cassette sub-family B member 6 (Homo sapiens) (UniProt Q9NP58)
Assay: ABCB6 transporter inhibitors, porphyrin accumulation, dose response, flow cytometry, K562-ABCB6 cells, cherry pick 02 (AID 624487)

ATP-binding cassette sub-family B member 6 (Homo sapiens), sequence (Q9NP58 whole entry, looked up): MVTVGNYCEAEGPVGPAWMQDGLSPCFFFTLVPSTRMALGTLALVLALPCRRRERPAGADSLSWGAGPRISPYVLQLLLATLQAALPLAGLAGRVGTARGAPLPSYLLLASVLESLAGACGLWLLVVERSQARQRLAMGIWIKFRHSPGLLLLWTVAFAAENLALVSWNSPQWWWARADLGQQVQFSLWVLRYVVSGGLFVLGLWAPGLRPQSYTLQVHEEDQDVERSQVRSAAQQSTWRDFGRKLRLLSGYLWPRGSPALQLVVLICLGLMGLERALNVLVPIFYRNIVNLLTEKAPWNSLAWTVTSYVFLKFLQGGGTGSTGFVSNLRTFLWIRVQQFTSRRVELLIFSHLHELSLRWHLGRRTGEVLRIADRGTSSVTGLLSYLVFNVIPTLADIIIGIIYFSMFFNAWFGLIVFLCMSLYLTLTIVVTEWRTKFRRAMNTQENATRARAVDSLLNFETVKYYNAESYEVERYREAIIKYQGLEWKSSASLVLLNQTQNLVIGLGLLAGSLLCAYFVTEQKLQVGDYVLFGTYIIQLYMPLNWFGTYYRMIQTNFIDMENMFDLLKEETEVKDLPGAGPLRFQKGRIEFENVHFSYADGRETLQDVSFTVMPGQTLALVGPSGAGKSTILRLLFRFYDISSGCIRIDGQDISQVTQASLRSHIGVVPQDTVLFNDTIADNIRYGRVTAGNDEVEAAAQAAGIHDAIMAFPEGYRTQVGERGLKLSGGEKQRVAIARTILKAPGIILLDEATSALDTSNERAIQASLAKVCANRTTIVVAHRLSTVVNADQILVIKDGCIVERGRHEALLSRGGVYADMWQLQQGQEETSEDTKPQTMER

Cc1ccc(CS(=O)(=O)c2ncc(Cl)c(C(=O)Nc3nnc(C)s3)n2)cc1
outcome: inactive

COc1ccc(OC)c(NC(=O)c2nc(S(=O)(=O)Cc3ccccc3)ncc2Cl)c1
outcome: inactive

COc1ccc(NC(=O)c2nc(S(=O)(=O)Cc3cccc(C)c3)ncc2Cl)c(OC)c1
outcome: inactive

CCCc1nnc(NC(=O)c2nc(S(=O)(=O)Cc3ccc(C)cc3)ncc2Cl)s1
outcome: inactive

CCOc1ccccc1NC(=O)c1nc(S(=O)(=O)Cc2ccccc2)ncc1Cl
outcome: inactive

CCOC(=O)c1ccc(NC(=O)c2nc(S(=O)(=O)Cc3ccccc3)ncc2Cl)cc1
outcome: inactive

CCc1nnc(NC(=O)c2nc(S(=O)(=O)Cc3ccccc3)ncc2Cl)s1
outcome: inactive

Cc1nnc(NC(=O)c2nc(S(=O)(=O)Cc3ccccc3C)ncc2Cl)s1
outcome: inactive

Cc1nnc(NC(=O)c2nc(S(=O)(=O)Cc3ccccc3)ncc2Cl)s1
outcome: inactive

Cc1ccc(CS(=O)(=O)c2ncc(Cl)c(C(=O)Nc3ccc(OC(F)F)cc3)n2)cc1
outcome: inactive

CCc1nnc(NC(=O)c2nc(S(=O)(=O)Cc3cccc(C)c3)ncc2Cl)s1
outcome: inactive

CC(C)c1nnc(NC(=O)c2nc(S(=O)(=O)Cc3ccc(F)cc3)ncc2Cl)s1
outcome: inactive

Cc1cccc(CS(=O)(=O)c2ncc(Cl)c(C(=O)Nc3nnc(C(C)C)s3)n2)c1
outcome: inactive
